Molecules are shown by their SMILES. Compounds without any hit were thinned out: in the full panel of roughly 79,000, 15% have a hit. The source made the active and inactive calls. Rule as the data show it: active = growth inhibition above about 70%; inactive = the rest.

The assay can be described thus: NCI Yeast Anticancer Drug Screen. Data for the mlh1 strain (AID 171).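 Also: 0% = growth of vehicle-treated control cultures of the same strain.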 The settings on record: S. cerevisiae mlh1 strain growth inhibition; at 33.0 µM; hits give high values. The procedure, abridged:
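Compounds are applied to a genetically altered yeast strain, and its growth is compared with that of vehicle-treated cultures to give percent inhibition.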
Turning to `O=[N+]([O-])c1cc[n+]([O-])cc1`, the growth inhibition was -3% (inactive).
The same measure for `CC1(C)CC(=O)C(/C=N/c2nc(-c3ccccc3)cs2)=C(O)C1`: 45% (inactive); for `Nc1nc(N)c2nc(CNc3ccc(C(=O)NC(CCC(=O)O)C(=O)O)cc3F)cnc2n1` (stereo not drawn): 29% (inactive); for `COC(=O)CC1(O)C(/C=C/c2ccccc2)C(C(=O)OC)C(=O)C(C(=O)OC)C1C(=O)OC` (stereo not drawn): 1% (inactive).
The same measure for `CC(C)(C)c1ccc(NS(=O)(=O)c2ccc(N)cc2)cc1`: -13% (inactive); for `CCN(CC)CCNc1ccc([N+](=O)[O-])c2nc3ccccc3c(N)c12`: -4% (inactive).
The same measure for `CCCCN(CCCC)C(=O)/C=C/c1ccccc1`: 18% (inactive); for `O=c1[nH]c(-c2ccccc2)nc2c1sc1nc3ccccc3n12`: -28% (inactive).
Consider `O=[N+]([O-])c1ccc2c(c1)/C(=N/N=C1c3ccccc3Cc3ccccc31)c1cc([N+](=O)[O-])cc([N+](=O)[O-])c1-2`, for which the growth inhibition was 98% (active).
The same measure for `CC(C)C(C)/C=C\C(C)C1CCC2C3=CC=C4CC(O)CCC4(C)C3CCC21C` (stereo not drawn): -11% (inactive).
The same measure for `O=C1Nc2ccc(Br)cc2C1=Nc1ccc2c(c1)OCO2`: -30% (inactive); for `CCCCOCn1c(=O)[nH]c(=O)c2cc(Br)ccc21`: -41% (inactive); for `Cc1ccc(S/C(=C\C(=O)O)c2ccccc2)cc1`: 20% (inactive).
For the compound `O=[N+]([O-])/C=C/c1cc(Cl)c(/C=C/[N+](=O)[O-])cc1Cl`, the growth inhibition was 96% (active).
The same measure for `Cc1cc(S(=O)(=O)Nc2nnc3cnc4ccccc4n23)c(S)cc1Cl`: 13% (inactive); for `O=C(/C=C/c1cc(Cl)cc(Cl)c1O)c1cccc(O)c1`: 98% (active).
The result for `NC1CCCCC1N.Nc1c(N=Nc2ccc(-c3ccc(N=Nc4cc(S(=O)(=O)[O-])c5ccccc5c4N)cc3)cc2)cc(S(=O)(=O)[O-])c2ccccc12.[OH3+].[OH3+].[Pt+4]` reads 90% (active); that for `COC(=O)CCC(NC(=S)N/N=C(\C)c1ccccn1)C(=O)OC` (stereo not drawn), 62% (inactive); that for `NC(=O)C(=O)NNc1ccccc1`, 75% (active).
The same measure for `COc1cc(C2SCC(=O)N2c2ccc(-c3ccc(-n4c(-c5ccccc5)nc5ccccc5c4=O)cc3)cc2)ccc1O` (stereo not drawn): 3% (inactive).
Turning to `COc1ccc(/C=C/c2sc3ccccc3[n+]2CCCCI)cc1OC`, the growth inhibition was 66% (inactive).
The result for `Cc1c(C(C)C)cc(OCCO)cc1C(C)C` reads -11% (inactive); that for `Cc1cc(NCCCCCCCCNc2cc(C)nc3cc(N)ccc23)c2ccc(N)cc2n1`, 97% (active); that for `C=C(Cl)COC(=O)Nc1cccc(Cl)c1`, 36% (inactive).
For `CC(=O)OC1CC2C(C)(C)C(=O)C=C[C@]2(C)C2CCC3(C)C(=CCC3[C@H](CO)C[C@H](O)C(=O)C(C)(C)O)[C@]12C` (stereo partly drawn), the growth inhibition is 86% (active).
The result for `COc1ccc(/C=C/C(=O)c2ccccc2)cc1OC` reads 67% (inactive); that for `COc1c(O)c(C=O)c(Br)c(C=O)c1O`, 43% (inactive).
The result for `O=[N+]([O-])c1cc(Cl)cnc1Br` reads 12% (inactive); that for `Cc1ccc2c(c1)C1(SC(C)C(=O)N1c1ccc(Cl)cc1)C(=O)N2` (stereo not drawn), 95% (active).
Regarding `COc1cc(CSc2ccc(O)cc2)cc(O)c1O`, the growth inhibition was 2% (inactive).
The same measure for `Cc1ccc2c3ccc4c(c3n(C)c2c1)C(=O)C=CC4=O`: 46% (inactive); for `O=C(Nc1ccc(Cl)cc1)Nc1nnc2nc(C(C(=O)c3cccc([N+](=O)[O-])c3Cl)c3nc4nnc(NC(=O)Nc5ccc(Cl)cc5)n4[nH]c3=O)c(=O)[nH]n12`: -1% (inactive).
The same measure for `O=C(O)C1CC(c2ccccc2)=NN1c1ccccc1` (stereo not drawn): 8% (inactive); for `CCCCc1ccc(-n2c(C)c(COC(=O)NC)c(COC(=O)NC)c2C)cc1`: 97% (active).
The result for `CCC(=O)c1cc(C(=O)C(=S)SC)cc(C(=O)C(=S)SC)c1` reads 96% (active); that for `CCn1c(O)c(C=Nc2ccccc2)s/c1=N/Nc1nc(-c2ccccc2)cs1`, 4% (inactive).
Take `Cc1ccccc1N=C(NO)c1ccccc1`: the growth inhibition is 31% (inactive).
As for `Cc1nc2ccccc2nc1NNc1ccccc1`, the growth inhibition is 30% (inactive).
